# Assay outcomes (PubChem)
# GPR151 activ: activators of human GPR151, primary screen, cell-based, PathHunter beta-arrestin, luminescence | G-protein coupled receptor 151 (Homo sapiens), Q8TDV0 | PathHunter beta-arrestin GPR151 cells | activation, % at 11.2 µM | 650,000 tested, 1% active | AID 1508602, 2020; in the data active means activation above about 4.9%;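 further: 0% = median of compound wells and 100% = cells with positive control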
# Target sequence (Q8TDV0 whole entry, looked up): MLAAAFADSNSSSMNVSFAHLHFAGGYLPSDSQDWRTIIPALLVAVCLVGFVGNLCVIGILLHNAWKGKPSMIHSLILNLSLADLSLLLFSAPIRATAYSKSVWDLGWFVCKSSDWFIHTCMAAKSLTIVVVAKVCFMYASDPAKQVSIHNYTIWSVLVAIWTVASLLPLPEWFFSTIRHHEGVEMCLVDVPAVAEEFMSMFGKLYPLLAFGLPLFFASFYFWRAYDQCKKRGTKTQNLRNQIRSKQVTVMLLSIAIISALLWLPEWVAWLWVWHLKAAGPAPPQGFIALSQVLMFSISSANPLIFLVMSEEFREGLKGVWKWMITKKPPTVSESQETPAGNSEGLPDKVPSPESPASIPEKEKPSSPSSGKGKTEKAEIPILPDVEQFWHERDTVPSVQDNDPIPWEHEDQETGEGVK
# MITF primary: MITF inhibitors, primary screen, biochemical, AlphaScreen, human. 650,000 tested, 0.91% active. AID 1259374, 2018. Microphthalmia-associated transcription factor (Homo sapiens), O75030. AlphaScreen MITF homodimerization, bead proximity signal. inhibition, % at 2.6 µM; in the data active means inhibition above about 50%;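 further: 0% = vehicle wells with protein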
# TEAD-YAP inh: TEAD-YAP interaction inhibition, primary screen, TEAD-YAP interaction inhibitor project, luminescence, HEK-TIYL cells. TEAD-Gal4/YAP UAS-luciferase luminescence. inhibition, % at 9.12 µM. 640,000 tested, 1.4% active. AID 1259422, 2018; in the data active means inhibition above about 32%;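 further: 0% = median of test compound wells and 100% = reference inhibitor wells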
# FBW7 activator: FBW7 E3 ligase activators, primary screen, biochemical, AlphaScreen, human. AlphaScreen FBW7–phospho-cyclin E peptide binding, activator screen. normalized activity (activation), % at 26.1 µM. F-box/WD repeat-containing protein 7 (Homo sapiens), Q969H0. 650,000 tested, 0.13% active; in the data active means normalized activity above about 1.9%;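 further: purified mutant Fbw7 with reduced substrate affinity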
# MITF inh conf: MITF inhibitors, retest of hits, confirmation, biochemical, AlphaScreen, triplicate; AID 1259372, 2018; inhibition, % at 2.6 µM; 4,700 tested, 16% active; shares compounds with MITF primary; AlphaScreen MITF homodimerization, biotin/His-MITF beads;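 active means inhibition above a cutoff derived from the DMSO control wells, cut at about 28% in these data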;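 further: 0% = MITF dimer wells with DMSO only; inhibitors lower the bead chemiluminescence by keeping MITF from dimerizing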
# AlphaScreen DR: AlphaScreen optical interference compounds, dose response, counter-screen, biochemical, HTS; 480 tested, 6% active; AlphaScreen optical interference counterscreen, cell-free; AID 1259373, 2018; shares compounds with MITF primary; IC50, µM; call rule not given here
# AlphaScreen intf2: AlphaScreen optical interference compounds, counter-screen for MITF inhibitor project, biochemical, triplicate; shares compounds with MITF primary; LysRS AlphaScreen counterscreen, signal interference; inhibition, % at 2.6 µM; 4,700 tested, 7.6% active; AID 1259376, 2018;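 active means inhibition above a cutoff derived from the DMSO control wells, cut at about 30% in these data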
# Starred values were filed as active, the others as inactive; . = no result given. Most compounds without a hit are left out; they make up all but 3.5% or so of the library.
SMILES,GPR151 activ,MITF primary,TEAD-YAP inh,FBW7 activator,MITF inh conf,AlphaScreen intf2,others
O=C(O)c1cccc(-c2cc(C(=O)O)ncc2C(=O)O)c1,2.0,57.2*,-1.1,-1.2,15.6,37.8*,
O=C(CSc1ccc(-c2cccnc2)nn1)NCc1ccccc1,0.1,51.0*,7.9,0.1,4.7,-3.2,
COc1cc(CN(C)CCN(C)C)cc(OC)c1O,0.9,54.9*,3.0,-0.2,-2.8,-4.1,
O=C(NCCN1CCCCCC1)c1cc(-c2ccncc2)nc2ccccc12,0.0,-11.9,-2.2,-0.2,.,.,
Cc1cccn2c(=O)c3c(nc12)CCN(C(=O)Nc1cccc(F)c1)C3,0.2,6.9,-2.2,0.4,.,.,
O=C(NNC(=S)NCc1ccco1)c1ccccn1,-2.2,117.0*,9.7,-1.6,46.3*,66.7*,
O=C(c1ccccc1F)N1CCN(Cc2ccc3c(c2)OCO3)CC1,-1.1,51.3*,15.3,0.1,-1.2,-5.2,
Cc1c(-n2c(SC/C=C\Cl)nc3ccccc3c2=O)c(=O)n(-c2ccccc2)n1C,-1.3,-3.9,-3.1,-0.1,.,.,
COc1ccccc1OCC(O)Cn1c(C(F)(F)F)nc2ccccc21 (stereo not given),0.5,1.4,-1.4,0.0,.,.,
Oc1ccc(/C=N\Nc2nncc(-c3ccccc3)n2)cc1,-0.2,4.5,-1.1,0.6,.,.,
O=C(c1c(F)cccc1F)N(c1ccccc1)C1C=CS(=O)(=O)C1 (stereo not given),0.1,-9.2,1.2,0.0,.,.,
c1ccc(-c2ccccc2OCCOCCN2CCCC2)cc1,0.0,21.2,-1.1,0.0,.,.,
C1=CCC(CN2CCN(C3CCCCCC3)CC2)CC1 (stereo not given),1.6,76.1*,4.5,0.2,-4.3,-7.4,
COc1cccc(CN2CCN(S(=O)(=O)Cc3ccccc3)CC2)c1,-0.2,68.2*,1.0,0.4,4.3,14.4,
Cc1ccccc1N1CCN(Cc2cccnc2)CC1,2.8,28.2,15.2,0.0,.,.,
COc1ccc(-n2nc(C(=O)NCC(=O)NCCCN3CCC(C)CC3)c3ccccc3c2=O)cc1OC,-0.7,-1.4,-2.9,-0.1,.,.,
Cc1ccc(-c2nc(N3CCC(C)CC3)c3ccccc3n2)cc1,-1.6,-2.0,-7.0,0.1,.,.,
c1ccc(CN2CCN(Cc3cccnc3)CC2)nc1,0.4,74.1*,0.0,-0.2,-18.3,-0.7,
O=C(Nc1nc2c(cc3c4c(cccc42)CC3)s1)c1ccc(S(=O)(=O)N2CCCCCC2)cc1,1.0,15.3,-5.1,1.0,.,.,
CCOC(=O)c1c(N)nn2c3ccccc3n(C)c12,0.9,63.8*,-24.4,0.0,10.6,17.7,
COc1cc(OC)c(OC)cc1CN1CCN(Cc2ccccc2F)CC1,0.1,76.9*,-1.6,-0.2,3.0,11.9,
COC(=O)c1c(NC(=O)CCCOc2ccc(C(C)(C)C)cc2)sc2c1CCC2,3.5,5.8,-5.3,0.0,.,.,
O=S(=O)(Nc1ccccn1)c1ccc(N=Cc2ccc3c(c2)OCO3)cc1,0.9,74.3*,5.1,0.1,7.7,13.4,
Nc1nc(CSc2nnc(-c3cccc(F)c3)n2-c2ccccc2)nc(N2CCOCC2)n1,-0.9,51.1*,-8.9,-0.1,7.5,7.3,
FC(F)(F)c1ccc(CN2CCN(Cc3cccnc3)CC2)cc1,1.1,80.8*,-13.4,-0.2,-6.5,-6.5,
COc1ccc(N(CC(=O)NCCC(C)C)C(=O)c2snc(C(N)=O)c2N)c(OC)c1,-0.2,-2.0,-8.8,1.0,.,.,
N#Cc1c2ccc([N+](=O)[O-])cc2[n+]([O-])n1-c1ccccc1,1.2,-3.1,-24.9,0.0,.,.,
CN1CCN(Cc2c3ccccc3cc3ccccc23)CC1,-1.0,75.5*,2.4,0.0,20.1,23.5,
CCCCCOC(=O)C1=C(C)NC2=C(C(=O)CC(C)(C)C2)C1c1ccccc1I (stereo not given),1.8,60.6*,3.9,0.0,-0.4,16.6,
